This is a sample that favours compounds with a hit; in the whole collection about 6.8% have one here.
T cruzi growth: blocks T. cruzi growth in NIH3T3 culture; T. cruzi beta-gal in NIH3T3, GalScreen luminescence, 90 h; actives 5.9% (n = 77,000); inhibition, % at 8.34 µM;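 active means mean inhibition above about 93%, with at least 55% of replicates each passing it, limit read from the data, passing the limit was not always enough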
Pf Dd2 growth: P. falciparum Dd2 growth inhibition; activity change, % at 10 µM; AID 1159554; actives 2.3% (n = 94,000); SYBR Green, 72 h; hits give low values; in the data active means activity change below about -80%
C diff HTS: blocks growth of Clostridium difficile | Clostridium difficile clinical isolate growth, OD600, 24 h; hits give low values | growth activity, negative = inhibition, % at 16 µg/mL (by protocol) | actives 0.25% (n = 86,000) | AID 1259249;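 active means mean growth activity at or below -80% and every replicate also at or below -80%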;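 further: 0% = DMSO wells and -100% = levofloxacin 16 µg/mL wells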
* hit, by the source's call; u = inconclusive; x = no result given; ! = not confirmed by another sample.

SMILES	T cruzi growth	Pf Dd2 growth	C diff HTS
O=C(Cc1cccnc1)N1CC2(C1)[C@H](c1ccccc1)[C@H](CO)N2C(=O)C1CCC1	x	11	3
C[C@H](CO)N1C[C@H](C)[C@@H](CN(C)C(=O)Nc2ccccc2)Oc2ccc(NC(=O)Nc3ccc(C(F)(F)F)cc3)cc2CC1=O	28	-85*	8
CN(C)CC#Cc1ccc([C@H]2[C@@H](CO)N3CCCCN(C(=O)Nc4cc(F)ccc4F)C[C@@H]23)cc1	95	6	8
C[C@H](O)C#Cc1ccc([C@H]2[C@H](CO)N3CCCCN(C(=O)Nc4ccccc4)C[C@@H]23)cc1	26	-53	-1
C[C@@H]1CN([C@H](C)CO)S(=O)(=O)c2ccc(C3=CCCC3)cc2O[C@@H]1CN(C)C(=O)Nc1ccc2c(c1)OCO2	76	-20	-1
C[C@@H]1CN([C@H](C)CO)C(=O)Cc2cc(NS(=O)(=O)c3cn(C)cn3)ccc2O[C@H]1CN(C)Cc1ccncc1	x	2	1
COCC#Cc1ccc([C@@H]2[C@H]3CN(C(=O)COC)CCCCN3[C@H]2CO)cc1	25	55	-11
C[C@H]1CN([C@@H](C)CO)C(=O)c2cc(NC(=O)c3ccncc3)ccc2O[C@H]1CN(C)S(=O)(=O)c1ccccc1	25	9	-1
COc1ccc(S(=O)(=O)Nc2ccc3c(c2)C(=O)N([C@@H](C)CO)C[C@H](C)[C@H](CN(C)CC2CCCCC2)OCCCC[C@@H](C)O3)cc1	38	-36	-6
C[C@@H]1CCCCO[C@H](CN(C)Cc2ccc(C(F)(F)F)cc2)[C@@H](C)CN([C@@H](C)CO)C(=O)c2cc(NC(=O)c3ccccc3)ccc2O1	68	-86*	23
COc1ccc(CN(C)C[C@@H]2Oc3ccc(NC(=O)CCCCCC(=O)Nc4ccccc4N)cc3CC(=O)N([C@H](C)CO)C[C@@H]2C)cc1	x	-85*	2
C[C@@H]1CN([C@@H](C)CO)C(=O)c2cc(C#Cc3ccccc3)cnc2O[C@H]1CN(C)CC1CCOCC1	1	-36	3
C[C@H](CO)N1C[C@H](C)[C@@H](CN(C)Cc2cccc(C(F)(F)F)c2)OCc2ccccc2-c2c(n(C)c3ccccc23)C1=O	x	u	22
O=C(C1CCOCC1)N1CC(=O)N2[C@H](CO)[C@@H](c3ccc(C#CC4CCCCC4)cc3)[C@H]2C1	x	-14	57
C[C@@H]1CCCCO[C@H](CN(C)Cc2ccc(C(=O)O)cc2)[C@H](C)CN([C@H](C)CO)C(=O)c2cc(NC(=O)Nc3ccc4c(c3)OCO4)ccc2O1	-3	6	5
COc1cccc(NC(=O)Nc2ccc3c(c2)C(=O)N(C)C[C@@H](OC)[C@H](C)CN[C@@H](C)CO3)c1	26	-87*	x
COc1cccc(-c2ccc3c(c2)[C@@H]2[C@@H](CCN2S(=O)(=O)c2ccc(F)cc2)[C@@H](CO)N3C)c1	80	-20	-18
COc1cccc(C#Cc2ccc([C@@H]3[C@@H](CO)N4C(=O)CN(C(=O)c5ccccc5)C[C@@H]34)cc2)c1	x	-91*	-5
C[C@@H](C(=O)N(C)C[C@@H]1OCc2ccccc2-c2c(n(C)c3ccccc23)C(=O)N([C@@H](C)CO)C[C@@H]1C)c1ccccc1	x	-86*	9
C[C@@H]1CN([C@@H](C)CO)S(=O)(=O)c2ccc(C#CC3CC3)cc2O[C@H]1CN(C)C(=O)c1cccc(F)c1	x	15	25
C[C@@H]1CN([C@@H](C)CO)C(=O)c2cc(NC(=O)NC3CCCCC3)ccc2O[C@@H](C)CCCCO[C@H]1CN(C)Cc1ccc2c(c1)OCO2	x	x	16
C[C@@H]1CCCCO[C@@H](CN(C)Cc2ccc(C(=O)Nc3ccccc3N)cc2)[C@@H](C)CN([C@H](C)CO)C(=O)c2cc(NC(=O)CCC(F)(F)F)ccc2O1	x	-92*	1
O=C(Nc1ccccc1F)N1C[C@@H]2N[C@H](C1)C2c1ccc(/C=C/c2ccccc2)cc1 (stereo partly specified)	x	-60	-97*!
C[C@@H]1CN([C@@H](C)CO)C(=O)Cc2cc(NC(=O)Nc3ccc(F)cc3)ccc2O[C@H]1CN(C)Cc1ccccc1	59	-85*	-1
Cc1noc(C)c1S(=O)(=O)N(C)C[C@H]1OCc2ccccc2-c2c(n(C)c3ccccc23)C(=O)N([C@@H](C)CO)C[C@H]1C	84	-89*	2
SMILES	T cruzi growth	Pf Dd2 growth	C diff HTS
COc1ccc(S(=O)(=O)N(C)C[C@@H]2OCCCC[C@@H](C)Oc3ccc(NS(=O)(=O)c4ccc(Cl)cc4)cc3C(=O)N([C@H](C)CO)C[C@H]2C)cc1	x	-23	-12
CO[C@H]1CN(C)C(=O)c2cc(NS(=O)(=O)Cc3ccccc3)ccc2OC[C@H](C)NC[C@@H]1C	17	18	x
CN1C(=O)c2cc(NC(=O)C3CCCC3)ccc2OC[C@@H]2O[C@@H](CC(=O)NCC(F)(F)F)CC[C@@H]21	-4	1	-3
COc1ccc(C#Cc2ccc3c(c2)O[C@H](CN(C)S(=O)(=O)c2ccccc2F)[C@@H](C)CN([C@@H](C)CO)S3(=O)=O)cc1	x	-86*	1
COc1ccc(C#Cc2ccc([C@@H]3[C@H](CO)N4CCCCN(C(=O)Nc5cccc(F)c5)C[C@@H]34)cc2)cc1	62	-84*	-85*
O=C(C[C@@H]1CC[C@@H](NC(=O)c2ccncc2)[C@@H](CO)O1)NCC1CCCCC1	-24	16	x
C[C@@H]1CN([C@H](C)CO)C(=O)c2cc(NC(=O)Nc3ccc(C(F)(F)F)cc3)ccc2O[C@@H](C)CCCCO[C@H]1CN(C)S(=O)(=O)c1ccc(F)cc1	90	-48	x
C[C@H]1CN([C@@H](C)CO)S(=O)(=O)c2ccc(C#Cc3ccccc3)cc2O[C@H]1CN(C)C(=O)C1CC1	74	-88*	-4
CCNC(=O)[C@H]1[C@H](CO)[C@H]2Cn3c(ccc(-c4ccccc4)c3=O)[C@H]2N1Cc1ccccn1	11	-1	-4
C[C@@H]1CN([C@H](C)CO)S(=O)(=O)c2ccc(C#Cc3ccccc3)cc2O[C@H]1CN(C)C(=O)C1CC1	58	-79	-16
C[C@@H]1CN([C@H](C)CO)C(=O)c2cccc(NC(=O)c3ccncc3)c2O[C@H]1CN(C)S(=O)(=O)c1cccs1	-122	24	-4
CC(C)(O)C#Cc1ccc([C@@H]2[C@@H](CO)N3CCCCN(C(=O)c4ccc(F)cc4)C[C@@H]23)cc1	5	-17	-3
C[C@@H]1CN([C@@H](C)CO)C(=O)c2cc(NC(=O)c3ccccc3)ccc2O[C@@H](C)CCCCO[C@H]1CN(C)Cc1ccc(C(F)(F)F)cc1	69	-84*	33
C[C@@H]1CN([C@@H](C)CO)C(=O)c2cc(NC(=O)CCC(F)(F)F)ccc2O[C@H]1CN(C)C(=O)Nc1ccc(F)cc1	-1	26	6
C[C@H](CO)N1C[C@H](C)[C@@H](CN(C)C(=O)Nc2ccc(F)cc2)Oc2ccc(NC(=O)Nc3ccc(C(F)(F)F)cc3)cc2CC1=O	10	-88*	17
COc1ccc2c3c(n(C)c2c1)[C@@H](CO)N(C(=O)c1ccc(F)cc1)CC31CN(CC2CCOCC2)C1	x	-88*	-7
O=C(C1CCOCC1)N1C[C@@H]2N[C@H](C1)C2c1ccc(-c2cccc(F)c2)cc1 (stereo partly specified)	x	-5	-7
C[C@@H]1CN([C@@H](C)CO)S(=O)(=O)c2ccc(-c3cccc(F)c3)cc2O[C@H]1CN(C)S(C)(=O)=O	62	-20	-6
CNC[C@@H]1Oc2c(NC(=O)C3CC3)cccc2C(=O)N([C@@H](C)CO)C[C@@H]1C	13	-14	2
C[C@@H]1CN([C@H](C)CO)C(=O)c2cc(NC(=O)c3ccccc3)ccc2O[C@@H](C)CCCCO[C@H]1CN(C)C(=O)NC1CCCCC1	51	-17	-7
C[C@@H]1CN([C@H](C)CO)C(=O)c2cc(C#Cc3ccccc3)cnc2O[C@H]1CN(C)C(=O)CCN1CCCCC1	55	-90*	13
C[C@H]1CN([C@@H](C)CO)C(=O)c2cc(-c3ccccc3)cnc2O[C@H]1CN(C)C	29	-1	-1
C[C@H](CO)N1C[C@H](C)[C@H](CN(C)Cc2ccc(C(F)(F)F)cc2)OCCCC[C@H](C)Oc2ccc(NS(C)(=O)=O)cc2C1=O	-59	-10	11
CCCN(C)C[C@@H]1OCCCC[C@@H](C)Oc2ccc(NC(=O)c3ccccc3)cc2C(=O)N([C@H](C)CO)C[C@@H]1C	28	-83*!	3

High-throughput results as filed in PubChem.
